# Source: the supplement of paper PMC11577813, “Eurasian spruce bark beetle detects lanierone using a highly expressed specialist odorant receptor, present in several functional sensillum types” (BMC Biology, 2024)
# ± gives the standard deviation of the averaged measurements.
# System: ipsdienol A-neuron OSN class
# Assay: net action potential response of A-neuron (blank-subtracted) (spikes/s (Hz)); higher = stronger excitation
# Details: 10 µg on filter paper; neuron: A neuron (large spike amplitude)
# Experimental: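 Single sensillum recordings from antennal olfactory sensilla of live adult Ips typographus. Each compound was 10 µg in paraffin oil on filter paper, delivered as a 0.5 s puff. Net response = spikes in the first 0.5 s of response minus the 0.5 s pre-stimulus count, doubled to give Hz, with blank response subtracted. Values are for the large-spike A-neuron class of each of seven sensillum types that co-house the lanierone B-neuron; N = 1-4 sensilla, averaged.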
row,Structure (SMILES),net action potential response
1,C=C(C)[C@@H]1CC=C(C)CC1 [(-)-Limonene],5.33 ± 1.1
2,CCC(C)CO (racemic) [(±)-2-Methyl-1-butanol],3.33 ± 1.1
3,CC[C@H]1O[C@]2(C)CCC[C@H]1O2 (racemic) [(±)-exo-Brevicomin],-2.67 ± 5
4,CC(C)CCO [3-Methyl-1-butanol],0.667 ± 4.2
5,CC1=CCC2CC1C2(C)C (stereo not drawn) [(+)-α-Pinene],2.67 ± 1.1
6,CC(=O)OCc1ccccc1 [Benzyl acetate],-0.667 ± 5
7,CCC/C=C\CO,0.667 ± 3.1
8,CC/C=C\CCO,0 ± 2
9,CCC1CCC2(CCCO2)O1 (racemic) [(±)-Chalcogran],1.33 ± 2.3
10,CC1=C[C@@H](O)[C@H]2C[C@@H]1C2(C)C [(-)-trans-Verbenol],0.667 ± 3.1
11,CCCCCCO [1-Hexanol],-5.33 ± 5.8
12,C=Cc1ccccc1 [Styrene],0 ± 2
13,CC(=O)CC/C=C(\C)CCC=C(C)C [Geranylacetone],2.67 ± 4.6
14,CC(C)=CCC/C(C)=C/C=O [Citral (E/Z mix)],1.33 ± 1.1
15,C=C1CCC2(C(C)C)CC12 (racemic) [(±)-Sabinene],3.33 ± 2.3
16,CC/C=C/CCO,0.667 ± 3.1
17,CC12CCC(CC1=O)C2(C)C (racemic) [(±)-Camphor],-0.667 ± 5
18,C=C1CCC2CC1C2(C)C (stereo not drawn) [(-)-β-Pinene],2.67 ± 1.1
19,CC1=CCC(=C(C)C)CC1 [Terpinolene],1.33 ± 1.1
20,CCCCCC(O)CC (racemic) [(±)-3-Octanol],-0.667 ± 5

row,Structure (SMILES),net action potential response
1,CC(=O)OCCC(C)C [3-Methylbutyl acetate],0 ± 6.9
2,"COc1ccc(C)cc1OC [3,4-Dimethoxytoluene]",0.667 ± 1.1
3,C[C@H]1C(=O)C[C@H]2C[C@@H]1C2(C)C [(-)-Pinocamphone],-2.67 ± 1.1
4,C=CC(=C)CCC=C(C)C [Myrcene],-2 ± 3.5
5,COc1ccccc1 [Anisole],2.67 ± 1.1
6,C=CC(=C)CC(O)C=C(C)C (racemic) [(±)-Ipsdienol],116 ± 12
7,CC1(C)C2CC=C(CO)C1C2 (racemic) [(±)-Myrtenol],0.667 ± 3.1
8,CCc1ccc(O)c(OC)c1 [4-Ethylguaiacol],0 ± 8
9,CC1=CC(=O)[C@@H]2C[C@H]1C2(C)C [(-)-Verbenone],2 ± 2
10,CC1=CC(C)(C)C=C(O)C1=O [Lanierone],-3.33 ± 6.4
11,CC(=O)OC/C=C(\C)CCC=C(C)C [Geranyl acetate],2
12,"CC12CCC(CC1)C(C)(C)O2 [1,8-Cineole]",0 ± 5.3
13,C=CCc1ccc(OC)c(OC)c1 [Eugenol methyl ether],1.33 ± 1.1
14,CC(C)[C@@]12CC[C@@](C)(O)[C@@H]1C2 [(+)-trans-4-Thujanol],-4 ± 4
15,CCCCCC=O [Hexanal],0.667 ± 2.3
16,C=Cc1ccc(OC)cc1 [4-Vinyl anisole],2 ± 6
17,Cc1ccc(C(C)C)cc1 [p-Cymene],2 ± 3.5
18,CCC/C=C/CO,-1.33 ± 1.1
19,C[C@]12CCC[C@](C)(OC1)O2 (racemic) [(±)-Frontalin],2 ± 3.5
20,CC(=O)c1ccccc1 [Acetophenone],-4 ± 5.3
